Records with an inconclusive call do not appear. Activity calls are given as the source filed them. Rule for the calls: active = hit-call score of the fitted dose curve at least 0.9, where 1 is the maximum; inconclusive = response in the unintended direction; inactive = score below 0.9.
Test: ATG_GAL4_TRANS: Attagene TRANS-FACTORIAL HepG2 Assay for GAL4 (Internal Marker) (AID 2282976)
Conditions: HepG2 Attagene TRANS GAL4 internal marker reporter
Description: ATG_TRANS is a cell-based, multiplexed-readout assay that uses HepG2, a human liver cell line, with measurements taken at 24 hours after chemical dosing in a 24-well plate.ATG_GAL4_TRANS is one of 30 assay component(s) measured or calculated from the ATG_TRANS assay. It is designed to make measurements of mRNA induction, a form of inducible reporter, as detected with fluorescence intensity signals by Reverse transcription polymerase chain reaction (RT-PCR) and Capillary electrophoresis technology.Data from the assay component ATG_GAL4_TRANS was analyzed into 1 assay endpoint. This assay endpoint, ATG_GAL4_TRANS, was analyzed in the positive analysis fitting direction relative to DMSO as the negative control and baseline of activity. Using a type of inducible reporter, measures of mRNA for gain-of-signal activity can be used to understand the background control at the transcription factor-level as they relate to the gene . Furthermore, this assay endpoint can be referred to as a secondary readout, because this assay has produced multiple assay endpoints where this one serves a background control function. To generalize the intended target to other relatable targets, this assay endpoint is annotated to the background measurement intended target family, where the subfamily is baseline control.
Human liver HepG2 cells are transiently transfected with multiple reporter transcription units (MRTUs) in 6-well plates using FuGene 6 reagent (Roche; 3 ml FuGene/1 mg DNA). The MRTU constructs are regulated by a cis-regulating element (promoter). […] A major difference between the CIS and TRANS system is that in CIS activities of endogenous TFs are measured, whereas the TRANS assay evaluates changes in activities of exogenous, chimeric NR-Gal4 proteins. […] At the end of 24 hour incubation, total RNA was isolated using TriZol reagent (Invitrogen). The isolated RNA is then reverse-transcribed using oligo(dT) primer and Mo-MLV reverse transcriptase (Invitrogen) with DNAse I (Ambion) treatment for 30 min. The one-tenth of the produced cDNA was amplified by PCR using Taq DNA polymerase (Invitrogen) and two reporter sequence-specific primers. The PCR products were fluorescently labeled by primer extension with 6-arboxyfluorescein (6-FAM) 5'-labeled reporter sequence-specific primer (2 min at 95 C, 20 s at 68 C and 10 min at 72 C) and these products were digested with 5U of HpaI (New England Biolabs) for 2h at 37 C. The fragments were purified using Qiaquick PCR columns (Qiagen), analyzed on an ABI 3130xL genetic analyzer (Applied Biosystems) with peak positions identified by using a set of X-rhodamine (ROX)-labeled MapMarker1000 molecular weight standards (BioVentures). The raw capillary electrophoresis data was processed using Attagraph software (Attagene).

outcome, inactive:
CCCCCCOC(=O)C(C)CC (stereo not given)
CCC(CC)C(=O)O
C=C(C)CCO
CC(CC=O)CCCC(C)(C)O (stereo not given)
CCCCCCCC/C=C\CCCCCCCC(=O)O
CCCNC(=O)NS(=O)(=O)c1ccc(Cl)cc1
c1cc(C(c2ccc(OCC3CO3)cc2)C(c2ccc(OCC3CO3)cc2)c2ccc(OCC3CO3)cc2)ccc1OCC1CO1 (stereo not given)
O=c1c2ccccc2oc2ccccc12
C=C(C)C(=O)OCCO
OCCCS
CC=CC(F)(F)C(F)(F)C(F)(F)F
O=C(c1ccc(O)cc1)c1ccc(O)cc1O
CCCC(C)CCC(C)=O (stereo not given)
C[Si](C)(CCCN)O[Si](C)(C)CCCN
O=CC1CC1
CCCCCCCCC(=O)OCC
CC(C)COC(=O)C=Cc1ccccc1
CC(=O)C=CC1C(C)=CCC(C)C1(C)C (stereo not given)
O=C1CCCC1
C=C(C)C(=O)OCC(C)C
CC(=O)Oc1ccc(C)cc1
CCOC(=O)[C@H](C)O
NNC(=O)c1cccc(C(=O)NN)c1
c1ccc2c(c1)ccc1ncccc12
CCCCCC/C=C\CCCCCCCC(=O)O
COC(F)(F)C(F)(C(F)(F)F)C(F)(F)F
C=COCCCC
CCCCCCCOC(=O)CCC
CC(=O)OCc1ccco1
Cc1cc(C)c(C)c(O)c1
CCCc1ccc(OC)cc1
CCO[Si](CCCN=C=O)(OCC)OCC
CC1=Nc2ccc3ccccc3c2C1(C)C
CC(C)c1ccc(C#N)cc1
CCCCCCCCO[C@@H]1O[C@H](CO)[C@@H](O)[C@H](O)[C@H]1O
COCc1c(C(C)C)nc(C(C)C)c(/C=C/[C@@H](O)C[C@@H](O)CC(=O)O)c1-c1ccc(F)cc1
C=CC(=O)NC(C)(C)CS(=O)(=O)O
O=C1CCC(=O)N1Cl
O=C1CCCCCN1SSN1CCCCCC1=O
CC1=CC[C@H]2C[C@@H]1C2(C)C
